30 molecules from the supplement of paper PMC12632987 can be followed below.

To fix the notation:
B1: GBRAP_184_5275 (protein)
chain: KVIHVDIVAETGEEAIKEVKKAAEKAKKEGAKLKINILLENSSVEETIKLFELLKKLKEEGIIEDAVVGIENEKTEEEIDTLLKAADEAGVKLVLAISDE
B2: GBRAP_80_6828 (protein)
chain: AEKELEAVIKELAEVDPEIAKLVEEAIEIAKELGVPLEVLLRFAKAILELAKVDKEKALELVKELLEELKKAKEEGNRDEAIALLYDAESEALLAVEELE
B3: GBRAP_52_6260 (protein)
chain: MRERLRALVEEILELVKAGRLEEARALATELAETFNEEELEIFIEEAAELARRSSKEEVEDLIRMAELVAEALEEAGRPEELVSLFEARVYGAIYETEKR
B4: GBRAP_160_4430 (protein)
chain: AEKLEKAKKEIDALFAEALEMMKGQTAEQRIVVLRVTEGEVKLELEELGLLTDEVDAVIDATFAAIIAHVAAHPDITDAELAALLDAAAATIKAELDKAA
B5: GBRAP_83_6937 (protein)
chain: KEKITVVANDDNIEKSFEIAEDLHKEEGYEVDIDVIITKESIEKLLKEVEKLFKKGVNADLHISLLGVTEEEAEELKKKLEEMAKKYGVNANITVEAIEL
B6: GBRAP_125_3132 (protein)
chain: HMEEILENLAIVAKALGLSDDDVEEAVKIAEKHGVKGTMYAILAALGYDEVADLVEKITEEEAIEVVKEVAEKIKKDPSLTPEEVVELIKKLLKEKIAAK
B7: GBRAP_125_3133 (protein)
chain: MTEEILEDLAIVARALGFSDDDVEEAVEIARKHGVKGTLYAIMLALGYEEVADLVEKITEEEAIEVLREVAARIREDPSLTPEEVVALIKELLKEKIAKK
B8: GBRAP_125_3134 (protein)
chain: GMAEDLEDLAIVARALGFSDDDVAEAVAIAAKHGFKGTLYAIMAALGYDEVADLVEKITEEEAIEVIREVAAEIRADPSLTPEEVVELIKKRLEEVIAKK
B9: GBRAP_52_5954 (protein)
chain: AAARIQAQVDRLAALVRAGDLDAARALARELAETLDEEELRAFAAAVAAAVAAAPADELDAAFRLAEIVADELEREGRDEELAGDLLAAAAAALYAKEQA
B10: GBRAP_52_5929 (protein)
chain: MREEARELAERVLEAAEAGDEERLRELLREIVEELDDEEIELVIDELAELTIERGPEYYDLFADIMDLLEDEVEKAGRDVERVQYAIARAAGRMYDALQA
B11: GBRAP_137_3627 (protein)
chain: ATVTIELRRYEDVVEITITLDDPEKAEAAAELVEDVAHEEGALAVSIELEEDGTLVVEVWVPRDKAEALLARLVERLTTELGATVVIRDLDTGEVRVVTP
B12: GBRAP_184_5122 (protein)
chain: DVVHRAVEGEKAEELIAASRAVVEEAAAAGKRLHLSVFAKNMSVEEIIEVIKAMGELKARYPQVSVTVDVLDELSEEEIDKVLKAADEAGVRVVIAIPEE
B13: GBRAP_11_2857 (protein)
chain: KKEKLKEAAELARKAAEALEKLLKEGVDDKELQKKIEELLKKLLELVKEYGDPDLIKLAEIALENFQKAKKDPKNAEKYIKEALAAVRVLEGNLLLEIDE
B14: GBRAP_9_7127 (protein)
chain: KKELVEKLKEVVEEMIEDISKVVPEVTEEMKEEFLKKVEELEKEALEDESLTPEEIKEKFKELVEEIKEEVKKIVDEELKKLVEAIALTALEEIDEIVEE
B15: GBRAP_52_6037 (protein)
chain: MREKMREKAEEIVKLVLEGKLEEAEKLIRELVETLSEEELLLLGEELARIAREAPEEELDAILEAAFILADELIEGGYEEVLADEIEARVTRAAVERLER
B16: GBRAP_11_2679 (protein)
chain: KKEQLKKIAEIAKELAEAIEKLLKEGVDNEKLLKEIKKLLKELKELAEKYADEGLKTLAEIAAELFEEALANPENAEHYLELLLAAVRVLLANVEEEIDE
B17: GBRAP_52_6366 (protein)
chain: DLEEAVKLLREAVKAVLEGKEEEAEKILKEIVENFSEETILEAARRLAEELLEKSLEEAEAFLEAAIMLADILEEAGKSEVVGDEIEAIAARTLMEIRER
B18: GBRAP_11_2721 (protein)
chain: KAEKLKALAEKAEALAEKVEKLIKEGPKKEEIKKLAEEVEKLREEAKKIGASEDVLKTLDIAAENLKKAIEDPSNVEEHLKNAAAALRVAAGQLLLEAEE
B19: GBRAP_160_4055 (protein)
chain: AEEKERLIADVDAAEAAILAVIDEEGAEAAAVMADGEFGAIIMEAAELPTASDELVDALEAIRDALVAGLRANAAASPAELKALVRAAAAAAKEAIKKHY
B20: GBRAP_160_4135 (protein)
chain: SEELEKLIKEIKEIGEEALEMIEGETPENAKVIARVALGDIVMLVESNDAISEETEDEIGKIADEAEATLKANPDLTVEEIKALLKEATEKVVEIIEKEK
B21: GBRAP_52_6086 (protein)
chain: MEERLEALAREIAAAVAAGDREGALALIEEAIKELSVEEIRRLLRLAAERVAALGEDAHVLFVDLLDEAEDLMIKAGISEEDALLIVGDAEAALAKAVAA
B22: GBRAP_52_6087 (protein)
chain: MEERLEKLAKEIAEAVAAGKRDEALALMEKAIKELSVEEIKKLFKLAAELVAKLGEEAEELFVDLLDEAEDLLIEAGISEEDALLIVGDAEAALAKAVAA
B23: GBRAP_160_4202 (protein)
chain: EEKVKKIIEELKEETEEVIKLLDEVSVEEAAVFAEVEFGSVLMLAVELGIENDEILDVIDEAGDKIVKYLKENKDASVEELKKKIKEITEEAIKKIKELA
B24: GBRAP_39_5664 (protein)
chain: EEDEENELLFEYYLAKAEGYRIKEGISDEELIERGKELLKAIAKEHPEIKELVEELLKEVDKGDEDVGLAAAGIALDYLEGLPIEEIKEHLEKLLKYVKK
B25: GBRAP_184_5111 (protein)
chain: KLLEETIKANNKEELEKKLTEVVEKAVKEKADLLVIVEIPNLTPEMAEIIMDKVAKAKEAGIKNVLVEIVSDNLSDEVIDTIDKKAKEYGLTNVVLAMKE
B26: GBRAP_153_3948 (protein)
chain: SMESKEKLEKAKKLIEKIKKSEDPTEYIKELAKLLASMNLEERLEVAKEFNSLSEETVYKIFLTLATEEGFSVEELLELTTELNEEQQAAALKAIVEAQK
B27: GBRAP_39_5630 (protein)
chain: EEEEELELLESLAEADLAKREVETGLPAEELYAELLARAREAAADDPELLALIERLAALAEEHGPEARERLAAAMAAYLAGLPKEDIKRLLTALIEELEA
B28: GBRAP_48_5830 (protein)
chain: MKIDLEKLEALVKETVEEMKELYEEAKKEGLSDEDILKMIKAELGDLALELEEEGYTKAADYLLERENRDELAKKLLELFKEGKYEEAYEYLLKKLKEAE
B29: GBRAP_160_4617 (protein)
chain: SSKIEELKKFVKEEFEEAKEMIEGETPEQRAAIVDVTIGEIILEAEELEVVSDESLEKIDEIGDELVETILENPDLTEEEVKELIDEAEKKIIEIIEEDE
B30: GBRAP_160_4619 (protein)
chain: SEKVEELKKFVEEEFEETKEMIVGQTPEERAAIVDVTIGEIILEAEELEVVSDETLDEIDEIGDELVETILANPDLTDEEIKALIDEAREKIIALIEKDE

Over roughly 4,500 sequences, “median log2 fold change of GCK-ALFA target abundance (FLAG IP / Myc IP barcode read proportion)” has its median near 0.078; the lowest 2% begin near -0.6. Many of the other results were omitted from the sample, so the lowest values are more common in it than they were.

GABARAP, O95166, sequence (O95166 whole entry, the tested form may be a part): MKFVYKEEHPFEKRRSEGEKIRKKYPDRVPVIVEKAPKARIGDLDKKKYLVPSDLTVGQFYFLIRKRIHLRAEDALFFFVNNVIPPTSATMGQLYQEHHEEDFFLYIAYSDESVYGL

The assay deals with GABARAP, O95166. Briefly: median log2 fold change of GCK-ALFA target abundance (FLAG IP / Myc IP barcode read proportion) (log2 ratio); each designed protein is fused to an ALFA-tag nanobody in HEK293 cells to bring the named protein to FLAG-tagged glucokinase (GCK); Myc marks an untargeted standard; higher = target protein stabilised (more abundant). The settings on record: target protein: 3xFLAG-MCP-GCK-ALFA reporter; HEK293 landing pad (RPLP). In outline:
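HEK293 landing-pad cells received a recombined binder library fused to the ALFA nanobody and were induced with 2 μg mL^−1 doxycycline, then transfected with a plasmid encoding a FLAG-tagged target and a Myc-tagged standard. Lysates were collected after 48 h for anti-FLAG and anti-Myc immunoprecipitation, and the circular RNA barcodes were reverse transcribed, amplified and sequenced. Target abundance for each binder is the median log2 ratio of FLAG to Myc barcode read proportions. Barcodes had to reach a proportion of at least 10^−7 in both replicates, each binder needed at least 3 barcodes per replicate, a pseudocount of 10^−6 was applied, and the two replicates were pooled.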
As for B1, the “median log2 fold change” value was -0.234.
The result for B2 reads 0.0224; that for B3, -0.0461.
As for B4, the “median log2 fold change” value is 0.0561.
With B5 the figure was 0.224.
The result for B6 reads -0.0148.
For the molecule B7, the “median log2 fold change” value was -0.744.
With B8 the figure was -0.575; with B9, -0.0538.
As to B10, the “median log2 fold change” value was -0.453.
The result for B11 reads -0.0361; that for B12, 0.0426.
In the case of B13, the “median log2 fold change” value stood at 0.0648.
With B14 the figure was 0.275; with B15, -0.655; with B16, -0.169.
The result for B17 reads -0.214; that for B18, 0.0939; that for B19, 0.183.
The result for B20 reads -0.387.
As for B21, the “median log2 fold change” value was -0.626.
The result for B22 reads -0.234; that for B23, -0.374; that for B24, 0.132.
B25: the “median log2 fold change” value amounted to 0.326.
The result for B26 reads 0.294; that for B27, 0.159.
For B28, the “median log2 fold change” value is 0.224.
The result for B29 reads -0.294.
With B30 the figure was -0.678.
